Laboratory results as given in PubChem BioAssay AID1159580 (chemical genetic matrix, 2015).
Where “and” joins values, the source holds several entries; their conditions need not be identical. Identical values can stand only once. Among all 5,500 compounds or so, about 2,000 (36%) were called active. Not shown: some 18% with an inconclusive outcome. No stated cut-off is given here; in the data, active means normalized growth mostly below about 0.91 (no sharp cut-off); inconclusive means no clear call, values can overlap the other calls; inactive means mostly above about 0.92. The list shows a part of the results.

Experiment: chemical genetic growth profiling, strain panel (AID 1159580);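 further: tested at 20 µM; growth read once vehicle control cultures reached saturation at 30 °C; 1 = growth at the plate median or of vehicle wells; lower values mean less growth of the strain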
Conditions: S. cerevisiae deletion strains, growth OD

Measured: normalized growth

CC1CCC2(OC1)OC1CC3C4CCC5C[C@@H](O)CCC5(C)C4=CCC3(C)C1[C@@H]2C (stereo partly drawn)
inactive: locus YAL021C, strain ccr4, hits give low values 1 | locus YAL026C, strain drs2, hits give low values 0.999 | locus YAL030W, strain snc1, hits give low values 1.02 | locus YBL061C, strain skt5, hits give low values 1.01 | locus YBR009C, strain hhf1, hits give low values 1.01 | locus YBR021W, strain FUR4, hits give low values 1.13 | locus YBR023C, strain chs3, hits give low values 1.01 | locus YBR171W, strain sec66, hits give low values 0.995 | locus YBR229C, strain ROT2, hits give low values 0.991 | locus YBR231C, strain swc5, hits give low values 0.997 | locus YBR279W, strain paf1, hits give low values 1 | locus YCL011C, strain gbp2, hits give low values 0.991 | locus YCL016C, strain dcc1, hits give low values 1 | locus YCL029C, strain bik1, hits give low values 0.972 | locus YCL069W, strain vba3, hits give low values 0.994 | locus YCR088W, strain abp1, hits give low values 1.01 | locus YDL005C, strain med2, hits give low values 1.02 | locus YDL035C, strain GPR1, hits give low values 1.01 | locus YDL040C, strain nat1, hits give low values 0.994 | locus YDL074C, strain BRE1, hits give low values 1.01 | locus YDL101C, strain DUN1, hits give low values 0.985 | locus YDL185W, strain tfp1, hits give low values 0.948 | locus YDL192W, strain arf1, hits give low values 0.985 | locus YDR001C, strain nth1, hits give low values 0.997 | locus YDR069C, strain doa4, hits give low values 1.01 | locus YDR101C, strain arx1, hits give low values 1.01 | locus YDR137W, strain rgp1, hits give low values 1.04 | locus YDR159W, strain sac3, hits give low values 1.01 | locus YDR162C, strain NBP2, hits give low values 1.01 | locus YDR195W, strain ref2 0.931 | locus YDR297W, strain sur2, hits give low values 0.998 | locus YDR318W, strain mcm21, hits give low values 0.979 | locus YDR334W, strain swr1, hits give low values 1.01 | locus YDR335W, strain msn5, hits give low values 1 | locus YDR388W, hits give low values 0.966 | locus YDR392W, strain spt3, hits give low values 0.994 | locus YDR502C, strain sam2, hits give low values 0.974 | locus YEL003W, strain gim4, hits give low values 1 | locus YEL037C, strain rad23, hits give low values 1 | locus YEL061C, strain CIN8 (second series), hits give low values 0.993 | locus YEL061C, strain CIN8, hits give low values 0.996 | locus YER015W, strain faa2, hits give low values 1 | locus YER016W, strain bim1, hits give low values 1 | locus YER110C, hits give low values 0.959 | locus YER111C, strain swi4, hits give low values 0.994 | locus YER155C, strain BEM2 (second series), hits give low values 0.994 | locus YER155C, strain BEM2, hits give low values 1.01 | locus YER167W, strain BCK2, hits give low values 1.01 | locus YFR010W, strain ubp6, hits give low values 1 | locus YGL078C, strain dbp3, hits give low values 0.948 | locus YGL086W, strain mad1, hits give low values 0.998 | locus YGL167C, strain pmr1, hits give low values 1.01 | locus YGL173C, strain kem1, hits give low values 1.01 | locus YGL227W, strain vid30, hits give low values 0.986 | locus YGL240W, strain doc1, hits give low values 1.01 | locus YGL248W, strain PDE1, hits give low values 0.999 | locus YGL253W, strain hxk2, hits give low values 0.99 | locus YGR135W, strain pre9, hits give low values 0.958 | locus YGR252W, strain gcn5, hits give low values 1.01 | locus YHR013C, strain ard1, hits give low values 0.998 | locus YHR027C, strain rpn1, hits give low values 0.989 | locus YHR030C, strain SLT2, hits give low values 0.972 and 1.02 | locus YHR079C, strain IRE1 (second series), hits give low values 0.983 | locus YHR079C, strain IRE1, hits give low values 1.01 | locus YHR094C, strain hxt1, hits give low values 0.973 | locus YHR129C, strain ARP1, hits give low values 0.998 | locus YHR142W, strain chs7, hits give low values 0.995 | locus YHR200W, strain rpn10, hits give low values 0.986 | locus YIL066C, strain RNR3, hits give low values 1 | locus YIL073C, strain SPO22, hits give low values 0.937 | locus YIL125W, strain kgd1, hits give low values 0.982 | locus YIR030C, strain dcg1, hits give low values 0.991 | locus YJL092W, strain hpr5, hits give low values 0.993 | locus YJL095W, strain BCK1 (second series), hits give low values 1.02 | locus YJL095W, strain BCK1, hits give low values 0.982 and 1.02 | locus YJL115W, strain asf1, hits give low values 0.986 | locus YJL129C, strain trk1, hits give low values 1.01 | locus YJL134W, strain LCB3, hits give low values 0.987 | locus YJL154C, strain vps35, hits give low values 1 | locus YJL164C, strain tpk1, hits give low values 1.01 | locus YJL166W, strain qcr8, hits give low values 1 | locus YJL168C, strain set2, hits give low values 0.984 | locus YJL187C, strain SWE1 (second series), hits give low values 0.986 | locus YJL187C, strain SWE1, hits give low values 1.01 | locus YJR043C, strain POL32, hits give low values 1.02 | locus YJR066W, strain TOR1, hits give low values 0.945 | locus YKL009W, strain mrt4, hits give low values 0.988 | locus YKL068W, hits give low values 0.97 | locus YKL085W, strain MDH1 (second series), hits give low values 0.978 | locus YKL085W, strain MDH1, hits give low values 0.978 | locus YKL160W, strain elf1, hits give low values 0.992 | locus YKL190W, strain CNB1, hits give low values 0.992 | locus YKR001C, strain vps1, hits give low values 0.983 | locus YKR026C, strain gcn3, hits give low values 1 | locus YKR091W, strain srl3, hits give low values 1.01 | locus YLL001W, strain dnm1, hits give low values 1.01 | locus YLL026W, hits give low values 0.992 | locus YLL041C, strain sdh2, hits give low values 0.992 | locus YLR027C, strain aat2, hits give low values 0.985 | locus YLR039C, strain RIC1, hits give low values 1.01 | locus YLR058C, strain SHM2, hits give low values 0.973 | locus YLR102C, strain apc9, hits give low values 0.974 | locus YLR113W, strain HOG1, hits give low values 0.992 | locus YLR221C, strain rsa3, hits give low values 1 | locus YLR258W, strain gsy2, hits give low values 0.994 | locus YLR262C, strain YPT6 (second series), hits give low values 1.1 | locus YLR262C, strain YPT6, hits give low values 1.04 | locus YLR268W, strain sec22, hits give low values 0.999 | locus YLR320W, strain mms22, hits give low values 1 | locus YLR330W, strain CHS5, hits give low values 0.993 | locus YLR342W, strain FKS1 (second series), hits give low values 1.05 | locus YLR342W, strain FKS1, hits give low values 1.05 | locus YLR357W, strain rsc2, hits give low values 1 | locus YLR370C, strain arc18, hits give low values 1.02 | locus YLR371W, strain rom2, hits give low values 0.978 | locus YLR384C, strain iki3, hits give low values 1.01 | locus YLR418C, strain cdc73, hits give low values 0.977 | locus YML016C, strain PPZ1, hits give low values 1.01 | locus YML032C, strain rad52, hits give low values 0.964 | locus YML120C, strain ndi1, hits give low values 0.99 | locus YML124C, strain tub3, hits give low values 0.98 | locus YMR058W, strain fet3, hits give low values 0.983 | locus YMR078C, strain ctf18, hits give low values 0.98 | locus YMR125W, strain sto1, hits give low values 0.995 | locus YMR129W, hits give low values 0.997 | locus YMR205C, strain PFK2, hits give low values 0.997 | locus YMR223W, strain ubp8, hits give low values 0.994 | locus YMR231W, strain pep5, hits give low values 0.998 | locus YMR263W, strain SAP30, hits give low values 0.982 | locus YMR307W, strain GAS1, hits give low values 1.27 | locus YNL067W, strain RPL9B, hits give low values 0.974 | locus YNL071W, strain lat1, hits give low values 1.02 | locus YNL183C, strain NPR1, hits give low values 0.963 | locus YNL209W, strain ssb2, hits give low values 1 | locus YNL233W, strain BNI4, hits give low values 0.99 | locus YNL248C, strain rpa49, hits give low values 1.01 | locus YNL250W, strain rad50, hits give low values 0.959 | locus YNL271C, strain bni1, hits give low values 0.983 | locus YNL298W, strain CLA4, hits give low values 0.98 | locus YNL307C, strain MCK1, hits give low values 0.982 | locus YNL322C, strain KRE1 (second series), hits give low values 0.986 | locus YNL322C, strain KRE1, hits give low values 1 | locus YNR049C, strain mso1, hits give low values 1.01 | locus YNR052C, strain pop2, hits give low values 0.981 | locus YOL012C, strain htz1 0.809 | locus YOL147C, strain pex11, hits give low values 0.98 | locus YOR001W, strain rrp6, hits give low values 1.01 | locus YOR061W, strain CKA2, hits give low values 1 | locus YOR069W, strain VPS5, hits give low values 0.981 | locus YOR070C, strain gyp1, hits give low values 1.01 | locus YOR080W, strain dia2, hits give low values 1.01 | locus YOR083W, strain WHI5, hits give low values 1 | locus YOR106W, strain vam3, hits give low values 1.02 | locus YOR136W, strain idh2, hits give low values 0.983 | locus YOR144C, strain elg1, hits give low values 0.979 | locus YOR184W, strain ser1, hits give low values 0.996 | locus YOR231W, strain MKK1, hits give low values 1 | locus YOR265W, strain rbl2, hits give low values 0.999 | locus YOR270C, strain vph1, hits give low values 1.04 | locus YOR290C, strain snf2, hits give low values 1 | locus YOR316C, strain cot1, hits give low values 0.959 | locus YPL051W, strain arl3, hits give low values 0.997 | locus YPL055C, strain LGE1, hits give low values 1.02 | locus YPL078C, strain atp4, hits give low values 0.991 | locus YPL106C, strain sse1, hits give low values 0.995 | locus YPL240C, strain hsp82, hits give low values 1.01 | locus YPL241C, strain CIN2, hits give low values 0.989 | locus YPL256C, strain CLN2, hits give low values 0.983 | locus YPR119W, strain clb2, hits give low values 0.985 | locus YPR141C, strain kar3, hits give low values 0.962 | locus YPR163C, strain tif3, hits give low values 0.954 | locus YPR167C, strain met16, hits give low values 0.989 | strain wtn01, hits give low values 0.986
